Unmarked numbers belong to inactive results. Records with an inconclusive call do not appear. Entries that show only a call come without a potency. Active and inactive are the calls of the source. Unless noted, no rule for the calls is given here.
Tests used:
[1] = biological target: Ferritin light chain (Equus caballus) (UniProt P02791); test: qHTS Validation Assay for Identification of Novel General Anesthetics (AID 2323; active = well fitted curve in the direction sought with a large enough effect; also: series mostly up to about 77 µM)
Chain of Ferritin light chain (Equus caballus) (P02791 2-175 limits assumed): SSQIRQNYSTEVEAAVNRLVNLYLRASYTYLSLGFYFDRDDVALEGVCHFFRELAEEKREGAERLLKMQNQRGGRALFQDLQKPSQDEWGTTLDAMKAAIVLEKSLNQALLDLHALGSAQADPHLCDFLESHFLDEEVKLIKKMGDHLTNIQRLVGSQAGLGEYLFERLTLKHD
Outline: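 Apoferritin from horse spleen (10 uM) was mixed with 1-aminoanthracene at 50% saturation in PBS, then compounds were added. After 10 min at room temperature, fluorescence was read (ex 380 nm, em 535 nm) and normalized to free-probe and complex controls.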

[2] = Validation screen for inhibitors of Lassa infection (AID 463096; calls by dose curve)
[3] = test system: HIV-1 nucleocapsid protein NCp7 (binding to TG oligonucleotide); test: HIV Nucleocapsid (AID 346); details: HIV-1 NC / fluorescein-TGTGTGTG probe, fluorescence polarization;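 also: potency is read from the fitted curve at half-maximal effect; potency is for inhibitors that block NC binding and lower polarization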
Outline: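 NCp7 100 nM + fluorescein TG4xF 10 nM; Hepes pH 7.5/250mM NaCl/1uM ZnCl2/0.004% PEG 20000; 1 hr RT; FP, 45 s exposure; oligo-only wells as negative control.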

Compound	outcome [1]	outcome [2]	Potency [3] [µM]
CN1C2CCC1CC(NC(=O)c1nn(C)c3ccccc13)C2 (stereo not drawn)	inactive	inactive	
O=C(c1ccncc1)N1CCC[C@@]2(CCN(c3ccncc3)C2)C1			> 20

Source: PubChem BioAssay (NCATS)
